# Screen size: about 330,000 compounds; about 10,000 (3%) were called active. The full list was thinned out, with actives kept by preference. Unmarked numbers belong to inactive results.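 The calls were made as follows: active = inhibition of at least 50% at 8 µM in the primary screen; inactive = the rest.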
# Target: Protein Mdm4 (Homo sapiens) + E3 ubiquitin-protein ligase Mdm2 (Homo sapiens) (UniProt O15151+Q00987)
# Assay: disruptors of Mdm2/MdmX RING complex – cell-based, luminescence, split luciferase, SaOS-2, uHTS, primary screen (AID 485346)
# Settings: SaOS-2 split-luciferase Mdm2/MdmX complementation, at 8 µM, active compounds read high
# Chain of Protein Mdm4 (Homo sapiens) + E3 ubiquitin-protein ligase Mdm2 (Homo sapiens) (O15151 whole entry, looked up): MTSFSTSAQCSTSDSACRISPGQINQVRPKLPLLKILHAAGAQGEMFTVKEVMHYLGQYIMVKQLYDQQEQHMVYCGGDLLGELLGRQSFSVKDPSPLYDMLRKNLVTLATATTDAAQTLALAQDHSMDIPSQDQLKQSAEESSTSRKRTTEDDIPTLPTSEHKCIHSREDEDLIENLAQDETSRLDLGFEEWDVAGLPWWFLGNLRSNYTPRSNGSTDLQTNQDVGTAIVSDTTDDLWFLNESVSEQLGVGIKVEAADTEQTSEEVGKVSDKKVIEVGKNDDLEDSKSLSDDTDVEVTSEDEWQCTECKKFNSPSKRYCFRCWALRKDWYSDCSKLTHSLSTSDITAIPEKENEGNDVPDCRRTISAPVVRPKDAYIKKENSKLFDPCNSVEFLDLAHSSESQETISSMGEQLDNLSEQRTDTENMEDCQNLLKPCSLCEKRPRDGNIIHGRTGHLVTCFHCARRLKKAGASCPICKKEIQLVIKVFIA
# Chain of Protein Mdm4 (Homo sapiens) + E3 ubiquitin-protein ligase Mdm2 (Homo sapiens) (Q00987 whole entry, looked up): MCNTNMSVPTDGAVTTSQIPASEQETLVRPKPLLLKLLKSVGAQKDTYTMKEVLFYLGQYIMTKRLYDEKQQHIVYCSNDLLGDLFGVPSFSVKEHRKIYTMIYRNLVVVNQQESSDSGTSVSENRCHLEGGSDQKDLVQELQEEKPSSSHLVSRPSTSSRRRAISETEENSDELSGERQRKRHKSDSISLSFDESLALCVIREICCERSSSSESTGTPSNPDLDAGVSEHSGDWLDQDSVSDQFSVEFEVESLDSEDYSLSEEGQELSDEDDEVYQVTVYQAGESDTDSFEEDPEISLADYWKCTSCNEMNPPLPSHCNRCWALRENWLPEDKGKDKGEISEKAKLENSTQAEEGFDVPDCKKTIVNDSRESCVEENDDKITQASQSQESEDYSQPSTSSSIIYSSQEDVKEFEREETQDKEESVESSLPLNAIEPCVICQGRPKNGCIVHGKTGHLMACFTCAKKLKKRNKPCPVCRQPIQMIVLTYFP
row,SMILES,inhibition
1,O=C(Nc1ccccn1)C1CCN(S(=O)(=O)c2ccccc2)CC1,-12.4%
2,Cn1c(CCNS(=O)(=O)c2ccc(F)cc2)nnc1SCc1cccnc1,13.7%
3,CC(C)C[C@@H](CO)N1CCN(Cc2ccc(O)cc2)CCC1=O,-30.6%
4,O=P(O)(CN1CCCCCC1)C1Cc2ccccc2C1,10.7%
5,O=C(CCCN1C(=O)/C(=C\c2ccccc2)SC1=S)Nc1ccccc1O,79.6% (active)
6,Cc1ccc(-c2ccc(=O)n(Cc3ccc(F)cc3Cl)n2)cc1,-15.3%
7,Cc1cc(C)nc(SCC(=O)c2ccc(Cl)cc2)n1,9.88%
8,O=C(/C=C/c1ccc(Cl)cc1)Nc1ccc(Br)cn1,77.5% (active)
9,CCOC(=O)Cc1csc(SCC(=O)Nc2ccc(C)cc2F)n1,7.22%
10,O=C(Nc1ccc2ccccc2c1)Nc1ccc2snnc2c1,88.1% (active)
11,O=C1CC(N2CCN(C(c3ccccc3)c3ccccc3)CC2)C(=O)N1 (centres undefined),28.3%
12,COc1ccccc1NC(=O)CCCc1c[nH]c2ccccc12,-3.5%
13,CC(=O)NC(Cc1ccc(F)c(F)c1)C(=O)NC1CCN(c2nnnn2-c2ccccc2)CC1 (centres undefined),6.6%
14,CN(CCOc1ccccc1)C(=O)c1cc(-c2ccco2)nc2ccccc12,18.2%
15,CCCCCNC(=O)C1c2ccccc2Oc2ccccc21,-5.28%
16,Cc1ccc(/C=C2/SC(=S)N(CCC(=O)NCCCN3CCOCC3)C2=O)cc1,-3.05%
17,Cc1c(CNCCc2ccccc2)c(C(=O)O)c(C)n1-c1ccccc1,8.96%
18,COc1ccc(-c2nnc(NC(=O)CS(=O)(=O)c3ccc(Cl)cc3)o2)c(OC)c1,-3.12%
19,Brc1cc(Br)c(Oc2cc(Br)c(Br)cc2Br)cc1Br,15.4%
20,Cc1cccc(NC(=O)Nc2cccc(Oc3c(F)c(F)c(F)c(F)c3F)c2)c1,74.3% (active)
21,Cc1cc(C(=O)NC2CCCc3c2cnn3-c2cccc(C)c2C)c(C)o1 (centres undefined),68% (active)
22,Cc1ccc(NC(=O)CC2C(=O)N(Cc3ccccc3)C(=S)N2NC(=O)c2cccc(F)c2)c(C)c1 (centres undefined),6.53%
23,CC(=O)C1=C(C)NC2=C(C(=O)CC(C)(C)C2)C1C (centres undefined),14.7%
24,Cc1nc(Nc2ccc3c(c2)OCCO3)c2nnn(Cc3ccccc3Cl)c2n1,32.4%

row,SMILES,inhibition
1,COc1cccc(-c2cccc(NC(=O)C3CCN(C4CCC4)CC3)c2)c1,-1.08%
2,CN(C)CCn1c2c(c(SCC(=O)Nc3ccccc3C(F)(F)F)nc1=O)CCCC2,18.8%
3,CCOC(=O)c1ccc(NC(=O)c2cc(=O)[nH]c3ccccc23)cc1,23%
4,Cc1ccc(N(Cc2ccc(C(=O)Nc3ccccc3C(=O)NCc3ccco3)cc2)S(C)(=O)=O)cc1C,38.7%
5,CC(=O)c1cc(CN2CCC(C(=O)Nc3cccc(-c4cscn4)c3)CC2)cs1,19.1%
6,Cc1cc(C)cc(NC(=S)NCc2ccc(F)cc2)c1,-4.57%
7,N#Cc1cccc(CSc2nnc(CCCO)n2-c2ccccc2)c1,7%
8,Cc1ccc(S(=O)(=O)Nc2ccc(F)c(S(=O)(=O)N3CCOCC3)c2)cc1,29.4%
9,S=C1SCN(CCN2CCOCC2)CN1Cc1ccccc1,19%
10,COc1ccc(NC(=O)N(C)C[C@H]2Oc3ccc(NC(=O)C4CC4)cc3C(=O)N([C@H](C)CO)C[C@@H]2C)cc1,-5.08%
11,CN(Cc1ccccc1)C(=O)CSc1nc2ccccc2[nH]1,-10.7%
12,CCOC(=O)c1c(-c2ccc(C)cc2)csc1/N=C(\C)C1=C(O)c2ccccc2C1=O,63.4% (active)
13,COc1cc(NS(=O)(=O)c2ccc(NC(=S)NC(=O)c3ccccc3)cc2)nc(OC)n1,13.4%
14,COc1ccc(OC)c(NC(=O)c2ccc3c(c2)CCN3S(C)(=O)=O)c1,15.2%
15,CCn1nc(C(=O)NNC(=O)C2CSC3(C)CCC(=O)N23)c2ccccc2c1=O (centres undefined),25.6%
16,CC1CN(C(=O)CCC(=O)NC2CCN(Cc3ccccc3)CC2)c2ccccc2O1 (centres undefined),22.7%
17,COc1cc2[nH]c(=S)n(Cc3ccc(C)o3)c(=O)c2cc1OC,2.31%
18,O=C(CC1CCCCC1)NCc1ccc(F)cc1,-13.5%
19,O=C(CSc1ccccc1)Nc1nnc(/C=C/c2ccccc2)s1,-2.82%
20,COc1ccc(CNC(=O)[C@H](Cc2c[nH]c3ccccc23)NC(C)=O)cc1OC,10.9%
21,CCOc1ccc(Nc2nc(Cl)nc(N3CCN(c4ccc(OC)cc4)CC3)n2)cc1,7.3%
22,COc1ccc(-c2cc(C(=O)NCCCN3CCCC3=O)c3ccccc3n2)cc1OC,8.93%
23,CCN(CC(=O)N1CCCC1)S(=O)(=O)c1ccc(F)cc1,-4.05%
24,O=[N+]([O-])c1c(NCCO)cc(Sc2nc3ccccc3s2)c2nonc12,50.1% (active)

row,SMILES,inhibition
1,Cc1cccc(NC(=O)c2ccc(S(=O)(=O)N(C)CC3CCCO3)cc2)c1C (centres undefined),17.9%
2,CCNC(=O)N(CC)C[C@H]1N[C@@](CC)(C(=O)OC)[C@H]2C(=O)N(Cc3ccccc3)C(=O)[C@@H]12,13.8%
3,CCCc1nc2c(c(=O)c3ccccc3n2C)c(=O)n1C1CCCCCC1,76.1% (active)
4,O=C(Nc1cccc(O)c1)c1ccc(C(=O)c2ccccc2)o1,-23.5%
5,COc1ccc(C(=O)CSc2nnc(NC(=O)C3CC(=O)N(c4cccc(OC)c4)C3)s2)cc1 (centres undefined),-12.2%
6,Cc1ccc(C(CC(=O)O)NC(=O)c2ccc(S(=O)(=O)N3CCCC3)cc2)cc1 (centres undefined),23.9%
7,O=c1[nH]c(CN2CCOCC2)nc2cc(Cl)ccc12,-2.08%
8,Cc1c(C=O)c2ccccn2c1C(=O)c1ccncc1,22.9%
9,COc1ccc(NC(=O)c2cccc3c2C(=O)N(CC2CCCO2)C3)cc1OC (centres undefined),-24.7%
10,CC1CCN(C(=O)CCc2nnc3ccc(NCc4ccco4)nn23)CC1,22.2%
11,Cc1n[nH]c(=O)c2c(NC(=O)COC(=O)c3ncc(Cl)c(Cl)c3Cl)oc(C)c12,8.36%
12,Cc1cccc(NC(=O)c2nc[nH]c2C(=O)NCC(=O)OCc2ccccc2)c1,10.4%
13,O=C(COC(=O)Cc1ccccc1F)NCCc1ccccc1,6.62%
14,COc1ccc2c(c1)CCNC2Cc1ccc(OC)c(O)c1 (centres undefined),-20.9%
15,CCc1nnc(NC(=O)CCC(=O)N2CCN(c3cc(C)ccc3C)CC2)s1,13.7%
16,Cc1cc2[nH]ncc2cc1NC(=S)NC(=O)c1ccccc1,35%
17,C[C@]12c3[nH]c4ccc(Cl)cc4c3CCN1C(=O)[C@@H](CC(=O)NCCCn1ccnc1)C[C@@H]2C(=O)N1CCOCC1,4.12%
18,COc1ccc(-c2cn[nH]c2-c2ccc(OC)cc2)cc1,63.5% (active)
19,CCOC(=O)c1cc(NC(=O)c2ccc(Cl)cc2)c(=O)oc1-c1ccccc1,81.6% (active)
20,COc1ccccc1C1C2=C(COC2=O)Nc2cc3c(cc21)OCO3 (centres undefined),64.9% (active)
21,COCCSc1nnc(NC(=O)CCS(=O)(=O)Cc2ccccc2)s1,25.9%
22,CC(C)Oc1ccc(C(=O)NCC(=O)Nc2ccc3c(c2)CCC3)cc1,-15.9%
23,C=CCC[C@@H](Cc1ccc(F)cc1)C(=O)O[C@H](CNC(=O)[C@H](CC=C)CC(=O)N(CCO)Cc1ccccc1)c1ccccc1,66.9% (active)
24,C=CS(=O)c1sc(Cl)c(N2CCOCC2)c1[N+](=O)[O-] (centres undefined),25.9%

row,SMILES,inhibition
1,Oc1c(CN2CCN(c3ccc(F)cc3)CC2)cc(Cl)c2cccnc12,65% (active)
2,Cc1cc(=O)n2nc(N3CCC(C(=O)Nc4c(F)c(F)c(F)c(F)c4F)CC3)sc2n1,8.91%
3,COC(=O)c1ccc(Nc2ncnc3sccc23)cc1,1.96%
4,COc1cc(NS(=O)(=O)c2ccc3ccccc3c2)c2ncccc2c1,94.8% (active)
5,CCOC(=O)/C(=C\c1ccc([N+](=O)[O-])cc1)C(=O)c1cc(C(C)=O)c(Nc2ccccc2)s1,99.3% (active)
6,Cc1ccc2c(c1)N(CCCC(=O)NCc1cccnc1)C(=O)CO2,5.4%
7,Cc1ccc(C(=O)NCCc2nnc(SCC(=O)Nc3cccc(C(=O)O)c3)n2C)cc1,-17.8%
8,COc1cccc(/C=N/NC(=O)c2[nH]nc3c2CCc2ccccc2-3)c1O,74.6% (active)
9,Cc1ccc(-n2[nH]c(C)c(/C=N/NC(=O)c3cccc([N+](=O)[O-])c3)c2=O)cc1C,72.5% (active)
10,OCCNCc1cccc(OCc2ccccc2Cl)c1,20.6%
11,CCOc1ccccc1Nc1ccc2nonc2c1[N+](=O)[O-],9.13%
12,Cc1nn2c(NCCN(C)C)c3c(nc2c1-c1ccccc1)CCC3,1.13%
13,CCOc1ccc(/C=C2\SC(=S)N(NC(=O)c3ccncc3)C2=O)cc1OC,-7.45%
14,Cn1nccc1C(=O)NC1CCCc2c1cnn2-c1ccccc1F (centres undefined),-1.1%
15,CC1C(=O)C(C)C(c2ccc(O)cc2)NC1c1ccc(O)cc1 (centres undefined),-1.09%
16,CCN1/C(=C\c2ccc3ccccc3[n+]2CC)Sc2cc(C)ccc21,77.1% (active)
17,Cn1c(Nc2cccc(Cl)c2)nc2ccccc21,-18.1%
18,CC(C)CCN1C(=O)c2ccc(C(=O)Nc3cccc(S(N)(=O)=O)c3)cc2C1=O,7.02%
19,CCN(CC(=O)NCc1ccc(Cl)cc1)C(=O)c1c(C)noc1C,3.48%
20,CN(C)CCCN(C(=O)c1ccc(S(=O)(=O)N2CCCc3ccccc32)cc1)c1nc2ccc(F)cc2s1,76% (active)
21,CN(C)c1ccc(-c2nnc(-c3cccnc3)o2)cc1,-90.9%
22,COc1ccc(CC(=O)N/N=C(\C)c2ccccn2)cc1,56.7% (active)

# Source: PubChem BioAssay AID485346 (Sanford-Burnham Center for Chemical Genomics, 2010)
